Values joined by “and” are separate entries in the source; they are usually repeats but may differ in a detail not shown here. Identical values can stand only once. Records with an inconclusive call do not appear. A call without a number means that no potency is given here. More than one record can exist for a structure, and the calls need not agree. Active and inactive are the calls of the source. Unless noted, calls follow the shape of the dose curve; as a rule, active = well fitted curve in the direction sought with a large enough effect in the repeat runs; inconclusive = weak or mixed curves; inactive = no such curve, though single readings can be large; an effect the other way counts as inactive or inconclusive.
Legend:
[1] = target: Nuclear receptor subfamily 1 group I member 3 (Homo sapiens) (UniProt Q14994); assay: qHTS assay to identify small molecule antagonists of the constitutive androstane receptor (CAR) signaling pathway (AID 1224838);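 also: HepG2 cells stably expressing hCAR with CYP2B6 luciferase reporter stimulated by CITCO; nearly all actives have a fitted effect of over 40% in size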; also: potency is read from the fitted curve at half-maximal effect
Procedure, shortened: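 Antagonist mode used CITCO at a final 50 nM to activate CAR in human hepatoma HepG2 cells carrying stable hCAR and a 2.2 kb CYP2B6 promoter-luciferase construct. Compounds were tested at 15 concentrations over 24 h, with luminescence as the end point.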

[2] = target: Nuclear receptor subfamily 1 group I member 3 (Homo sapiens) (UniProt Q14994); assay: qHTS assay to identify small molecule agonists of the constitutive androstane receptor (CAR) signaling pathway (AID 1224839); also: nearly all actives have a fitted effect of over 15% in size; also: potency is read from the fitted curve at half-maximal effect
Procedure, shortened: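 Luminescence read-out (ONE-Glo, 30 min, room temperature) from double-stable HepG2-CYP2B6-hCAR cells exposed 24 h to 15-point compound series in presence of 0.75 uM PK11195 final.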

[3] = qHTS assay to identify small molecule antagonists of the estrogen related receptor signaling pathway with the pleiotropic PPARgamma coactivator (PGC) from Tox21 10K library - cell viability counter screen (AID 1224840; active = well fitted cell-killing curve with a large enough effect in the repeat runs, not every such curve was filed as active; also: nearly all actives have a fitted effect of over 40% in size; also: potency is read from the fitted curve at half-maximal effect)
Procedure, shortened: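 Multiplexed viability counter screen in the PGC/ERR cell line: cells treated with DMSO-dissolved compounds for 17.5 hours at 37 C, then viability measured as CellTiter-Fluor fluorescence.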

[4] = qHTS assay to identify small molecule agonists of the hypoxia (HIF-1) signaling pathway - cell viability counter screen (AID 1224844; calls by dose curve; also: nearly all actives have a fitted effect of over 50% in size; also: potency is read from the fitted curve at half-maximal effect)
Procedure, shortened: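 Cytotoxicity was measured in parallel with the HRE-driven beta-lactamase readout: after 17 hrs of compound exposure at 37C, HRE-bla ME-180 cells received CellTiter-Glo and luminescence was recorded 30 min later.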

[5] = qHTS assay to identify small molecule agonists of H2AX (AID 1224845; active = well fitted activation curve with a large enough effect in the signal ratio in the repeat runs, not every such curve was filed as active; the % refers to the signal ratio)
Procedure, shortened: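 Phospho-H2AX Ser139 measured by HTRF (ex 320 nm; em 665 and 620 nm) after 24 hr antibody incubation. Compounds, 15 concentrations, 0.76% DMSO, were applied to CHO-K1 cells for 3hr at 37C before lysis.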

[6] = qHTS assay to identify small molecule agonists of H2AX - cell viability counter screen (AID 1224847; calls by dose curve; also: nearly all actives have a fitted effect of over 30% in size; also: potency is read from the fitted curve at half-maximal effect)
Procedure, shortened: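 CHO-K1 wt, 1000 cells/well, o/n 37C; cpds 15 conc, 3 h 37C, 0.76% DMSO; CellTiter-Glo, 30 min RT, luminescence.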

[7] = qHTS RealTime-Glo MT Cell Viability Assay in HepG2 cells - 24 hour (AID 1224867); also: nearly all actives have a fitted effect of over 50% in size
Procedure, shortened: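 qHTS, HepG2, 600 cells/well, RealTime-Glo (NanoLuc + prosubstrate) added with cells; 5 h preincubation; DMSO compound addition; 37 C; luminescence at 0/8/16/24/32/40 h.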

[8] = A CellTox Green Cytotoxicity Assay to monitor cytotoxicity in HEK293 cells - 0 hour (AID 1224869); also: nearly all actives have a fitted effect of over 50% in size; also: potency is read from the fitted curve at half-maximal effect
Procedure, shortened: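 Cells (HEK293, 600/well) and dye reagent are dispensed together. After 5 h at 37 C, 23 nL compound is pinned in. Plates stay at 37 C for 40 h with fluorescence read at 0h, 8h, 16h, 24h, 32h and 40h.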

[9] = target: Luciferin 4-monooxygenase (Photinus pyralis) (UniProt P08659); assay: qHTS assay to identify small molecule inhibitors of firefly luciferase (AID 1224835); also: nearly all actives have a fitted effect of over 25% in size; also: potency is read from the fitted curve at half-maximal effect
Procedure, shortened: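 Inhibition of purified Photinus luciferase is measured by luminescence. Substrate levels (D-luciferin, ATP) sit at their KM values. Each compound is tested in a concentration series.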

[10] = qHTS assay to identify small molecule agonists of the constitutive androstane receptor (CAR) signaling pathway - cell viability counter screen (AID 1224836); also: nearly all actives have a fitted effect of over 45% in size
Procedure, shortened: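 Viability read-out: CellTiter-Fluor fluorescence after 23 h compound exposure at 37 C/5% CO2 in double-stable HepG2-CYP2B6-hCAR cells, with PK11195 present at 0.75 uM final; compounds tested in 15-point titration.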

[11] = qHTS assay to identify small molecule antagonists of the constitutive androstane receptor (CAR) signaling pathway - cell viability counter screen (AID 1224837); also: nearly all actives have a fitted effect of over 45% in size
Procedure, shortened: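 Viability was measured with CellTiter-Fluor in a HepG2 line carrying stably transfected hCAR and a CYP2B6-2.2kb construct. Cells were exposed for 23 hr at 37 C to 15 compound concentrations with 50 nM CITCO as agonist.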

[12] = qHTS assay to identify small molecule antagonists of the estrogen related receptor signaling pathway with the pleiotropic PPARgamma coactivator (PGC) from Tox21 10K library (AID 1224841; call rule not given here; also: actives are mostly falling curves and most rising ones were filed inactive; nearly all actives have a fitted effect of over 50% in size; also: potency is read from the fitted curve at half-maximal effect)
Procedure, shortened: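 Steps: plate 2,000 PGC/ERR cells per well; incubate 6 h at 37 C with 5% CO2; transfer compounds from DMSO stocks by pin tool; incubate 18 h at 37 C; add One-Glo; measure luminescence 30 min later.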

[13] = qHTS assay to identify small molecule agonists of the estrogen related receptor signaling pathway with the pleiotropic PPARgamma coactivator (PGC) from Tox21 10K library (AID 1224842); also: nearly all actives have a fitted effect of over 15% in size
Procedure, shortened: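 Luminescence from One-Glo (30 min, room temperature) measured after PGC/ERR cells had 18 h at 37 C with pinned compound (23 nL in DMSO). Cells had been seeded at 2,000 per well and pre-incubated 6 h.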

[14] = target: Thyrotropin receptor (Homo sapiens) (UniProt P16473); assay: qHTS assay to identify small molecule agonists of the thyroid stimulating hormone receptor (TSHR) signaling pathway (AID 1224843; calls by dose curve; also: nearly all actives have a fitted effect of over 45% in size)
Procedure, shortened: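 A cell-based cAMP HTRF format was run in TSHR-transfected HEK293 cells, 800 per well. Treatment: 30 min, room temperature. Detection: 1 h with labelled cAMP and anti-cAMP cryptate. Concentration-response over 15 points, three replicates.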

[15] = qHTS assay to identify small molecule agonists of the hypoxia (HIF-1) signaling pathway (AID 1224846; active = well fitted activation curve with a large enough effect in the signal ratio in the repeat runs, not every such curve was filed as active; the % refers to the signal ratio)
Procedure, shortened: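 Compounds from the Tox21 10K library, dissolved in DMSO, are tested for induction of a hypoxia response element–controlled beta-lactamase reporter in ME-180 cells. Exposure lasts 17 hrs at 37C after a 5 hr settling period, followed by CCF4-AM FRET substrate.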

[16] = qHTS assay to identify small molecule antagonists of the estrogen related receptor (ERR) signaling pathway from Tox21 library (AID 1224848); also: nearly all actives have a fitted effect of over 50% in size; also: potency is read from the fitted curve at half-maximal effect
Procedure, shortened: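 ERR cell line, 2,000 cells/well. 6 h settle, then compound (DMSO) added; 18 h at 37 C; ONE-Glo luminescence after 30 min RT.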

[17] = qHTS RealTime-Glo MT Cell Viability Assay in HEK293 cells - 32 hour (AID 1224868); also: nearly all actives have a fitted effect of over 50% in size; also: potency is read from the fitted curve at half-maximal effect
Procedure, shortened: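 Assay medium contained NanoLuc luciferase plus cell-permeant prosubstrate, added with HEK293 cells at 600 cells/well. After 5 h at 37 C/5% CO2 compounds were added; plates stayed at 37 C for 40 h with serial luminescence reads.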

[18] = qHTS assay to identify small molecule agonists of the estrogen related receptor (ERR) signaling pathway from Tox21 library (AID 1224849; calls by dose curve; also: nearly all actives have a fitted effect of over 15% in size); conditions: ERR reporter cell line, ONE-Glo luciferase, 18 h; at 92.4 µM (top of the series)
Procedure, shortened: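 Cells carrying the ERR reporter were plated and allowed to settle for 6 h, exposed to library compounds for 18 h at 37 C, then lysed with ONE-Glo and luminescence measured.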

Sequence of Thyrotropin receptor (Homo sapiens) (P16473 whole entry, looked up): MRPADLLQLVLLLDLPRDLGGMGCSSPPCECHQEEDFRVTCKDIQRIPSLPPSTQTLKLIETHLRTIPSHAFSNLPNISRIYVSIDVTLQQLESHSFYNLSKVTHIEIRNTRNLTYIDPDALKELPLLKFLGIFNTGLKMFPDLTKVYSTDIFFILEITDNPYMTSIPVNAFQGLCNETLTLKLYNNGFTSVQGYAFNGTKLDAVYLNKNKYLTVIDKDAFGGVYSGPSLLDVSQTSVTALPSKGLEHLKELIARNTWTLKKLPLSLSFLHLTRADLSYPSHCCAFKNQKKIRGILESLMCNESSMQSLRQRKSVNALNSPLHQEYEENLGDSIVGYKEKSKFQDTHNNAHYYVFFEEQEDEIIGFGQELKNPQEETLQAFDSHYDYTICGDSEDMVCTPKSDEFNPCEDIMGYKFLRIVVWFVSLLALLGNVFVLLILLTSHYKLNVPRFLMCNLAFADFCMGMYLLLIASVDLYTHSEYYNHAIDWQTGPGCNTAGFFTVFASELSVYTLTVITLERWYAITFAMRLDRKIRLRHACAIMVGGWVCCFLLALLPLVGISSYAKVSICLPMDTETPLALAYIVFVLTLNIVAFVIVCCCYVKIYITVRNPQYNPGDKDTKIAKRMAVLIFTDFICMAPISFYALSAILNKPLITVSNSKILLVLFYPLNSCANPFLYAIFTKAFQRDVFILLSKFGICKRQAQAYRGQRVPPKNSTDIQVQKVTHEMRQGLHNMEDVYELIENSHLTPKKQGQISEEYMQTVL
Sequence of Luciferin 4-monooxygenase (Photinus pyralis) (P08659 whole entry, looked up): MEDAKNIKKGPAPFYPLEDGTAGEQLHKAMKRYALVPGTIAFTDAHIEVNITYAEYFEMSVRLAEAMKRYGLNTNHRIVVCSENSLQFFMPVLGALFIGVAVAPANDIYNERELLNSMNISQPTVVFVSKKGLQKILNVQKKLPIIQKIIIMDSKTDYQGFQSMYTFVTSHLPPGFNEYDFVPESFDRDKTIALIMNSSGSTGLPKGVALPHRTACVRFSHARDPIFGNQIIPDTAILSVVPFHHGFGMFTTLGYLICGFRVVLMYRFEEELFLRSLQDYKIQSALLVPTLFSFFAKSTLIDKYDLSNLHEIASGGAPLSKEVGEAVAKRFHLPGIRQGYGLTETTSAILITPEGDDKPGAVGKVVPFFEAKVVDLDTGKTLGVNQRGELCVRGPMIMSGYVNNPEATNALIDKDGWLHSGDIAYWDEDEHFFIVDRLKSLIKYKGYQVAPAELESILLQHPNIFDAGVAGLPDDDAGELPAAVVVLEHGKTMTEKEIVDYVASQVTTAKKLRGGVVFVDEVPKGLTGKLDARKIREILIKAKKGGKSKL
Sequence of Nuclear receptor subfamily 1 group I member 3 (Homo sapiens) (Q14994 whole entry, looked up): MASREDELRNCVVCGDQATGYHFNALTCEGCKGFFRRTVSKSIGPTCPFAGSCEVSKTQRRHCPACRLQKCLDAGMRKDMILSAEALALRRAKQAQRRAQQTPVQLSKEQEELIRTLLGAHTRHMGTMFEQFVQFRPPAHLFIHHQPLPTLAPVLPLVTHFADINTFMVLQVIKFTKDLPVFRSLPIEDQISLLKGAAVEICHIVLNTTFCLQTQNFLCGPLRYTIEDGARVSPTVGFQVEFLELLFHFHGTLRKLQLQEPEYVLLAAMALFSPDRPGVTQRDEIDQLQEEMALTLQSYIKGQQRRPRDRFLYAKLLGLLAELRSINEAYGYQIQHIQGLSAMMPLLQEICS

Row | Compound | Potency [1] | Potency [2] | Potency [3] | Potency [4] | Potency [5] | Potency [6] | Potency [7] | Potency [8] | Potency [9] | Potency [10] | Potency [11] | Potency [12] | Potency [13] | Potency [14] | outcome [15] | Potency [16] | Potency [17] | activity change, positive = activation [18]
1 | CC(C)NCC(O)COc1cccc2ccccc12 (configuration not stated) | inactive | inactive | inactive | inactive | inactive | inactive | inactive | inactive | – | – | – | – | – | – | – | – | – | –
2 | CC1(C)O[C@@H]2C[C@H]3[C@@H]4C[C@H](F)C5=CC(=O)CC[C@]5(C)[C@H]4[C@@H](O)C[C@]3(C)[C@]2(C(=O)CO)O1 | – | – | inactive | inactive | inactive | inactive | inactive | inactive | inactive | inactive | inactive | inactive | inactive | inactive | inactive | inactive | inactive | –
3 | CCCCC(CC)C(=O)OCCOCCOCCOC(=O)C(CC)CCCC (configuration not stated) | inactive | inactive | inactive | inactive | inactive | inactive | inactive | inactive | inactive | inactive | – | inactive | inactive | – | inactive | inactive | – | -11.1% (inactive) and 0.258% (inactive)
4 | NC(=O)/N=N/C(N)=O | inactive | inactive | inactive | inactive | inactive | inactive | inactive | inactive | 31.8 µM (active) and 25.2 µM (active) | inactive | inactive | inactive | inactive | – | inactive | inactive | inactive | 0.308% (inactive) and 1.1% (inactive)
5 | CCCCC(CC)COC(=O)CCCCCCCC(=O)OCC(CC)CCCC (configuration not stated) | 24.3 µM (active) and inactive | inactive | 8.63 µM (active) and inactive | inactive | – | inactive | inactive | 54.9 µM (active) and inactive | inactive | – | – | 24.3 µM (active) and inactive | inactive | inactive | inactive | 7.7 µM (active) and inactive | 6.17 µM (active) and inactive | -81.2% (inactive) and -2.38% (inactive)
6 | CC1(C)CC(N=C=O)CC(C)(CN=C=O)C1 (configuration not stated) | – | inactive | inactive | inactive | inactive | inactive | inactive | inactive | inactive | inactive | – | – | – | inactive | inactive | – | inactive | –
7 | O=[N+]([O-])c1cc(N(CCO)CCO)ccc1NCCO | – | – | inactive | inactive | – | 50.4 µM (active) and 50.5 µM (active) | inactive | inactive | 28.2 µM (active) and 39.9 µM (active) | – | – | – | – | – | inactive | – | inactive | –
8 | CCCCC(CC)COC(=O)/C=C\C(=O)OCC(CC)CCCC (configuration not stated) | inactive | 61.1 µM (active) | inactive | inactive | inactive | inactive | inactive | inactive | inactive | inactive | – | inactive | inactive | inactive | inactive | inactive | inactive | –
9 | C[C@@H](O)[C@H]1C(=O)N2C(C(=O)O)=C(S[C@@H]3CN[C@H](C(=O)N(C)C)C3)[C@H](C)[C@H]12 | inactive | inactive | inactive | inactive | – | inactive | inactive | inactive | inactive | inactive | – | inactive | inactive | inactive | – | inactive | inactive | –
10 | C=C(C)C(=O)OCCCCCC | – | – | inactive | inactive | inactive | inactive | inactive | inactive | inactive | inactive | inactive | – | – | inactive | inactive | – | inactive | –
11 | CCCCCCCCCCC=CC1CC(=O)OC1=O (configuration not stated) | inactive | inactive | inactive | inactive | – | inactive | inactive | inactive | 63.6 µM (active) and 71 µM (active) | inactive | inactive | – | – | inactive | inactive | – | inactive | –
12 | S=c1nc[nH]c2nc[nH]c12 | 1.5 µM (active) and 3.35 µM (active) | inactive | inactive | inactive | – | inactive | inactive | inactive | inactive | inactive | – | – | – | inactive | inactive | – | 16.9 µM (active) | –
13 | O=C(Oc1ccccc1)c1ccc(O)cc1 | – | – | inactive | inactive | – | – | inactive | inactive | 35.8 µM (active) and 35.6 µM (active) | inactive | inactive | – | – | inactive | inactive | – | inactive | –
14 | CNC[C@H](O)[C@@H](O)[C@H](O)[C@H](O)CO | inactive | inactive | inactive | inactive | inactive | inactive | inactive | inactive | inactive | inactive | inactive | – | – | inactive | – | – | inactive | –
15 | CC1CC(OC(=O)c2ccccc2O)CC(C)(C)C1 (configuration not stated) | inactive | inactive | inactive | 48.5 µM (active) and inactive | – | inactive | inactive | inactive | inactive | inactive | inactive | – | – | inactive | – | – | inactive | –
16 | O=C(Cl)c1c(Cl)c(Cl)c(C(=O)Cl)c(Cl)c1Cl | inactive | inactive | inactive | inactive | – | inactive | inactive | inactive | inactive | inactive | – | inactive | inactive | – | inactive | inactive | inactive | –
17 | O=S(=O)(O)CCS | inactive | inactive | inactive | inactive | – | inactive | inactive | inactive | inactive | inactive | inactive | inactive | inactive | inactive | inactive | inactive | inactive | –
